# Assay results published in the supplement of paper PMC10105736.
# Unmarked numbers belong to inactive results.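 The calls were made as follows: active = MAPPIT score above the 99th percentile of random reference set scores in the same batch; inactive = at or below it.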
# B1: bol (protein)
# chain: MHKIAAAPPPSATPGGGLETPLAAPKYGTLIPNRIFVGGISGDTTEADLTRVFSAYGTVKSTKIIVDRAGVSKGYGFVTFETEQEAQRLQADGECVVLRDRKLNIAPAIKKQPNPLQSIVATNGAVYYTTTPPAPISNIPMDQFAAAVYPPAAGVPAIYPPSAMQYQPFYQYYSVPMNVPTIWPQNYQENHSPLLHSPTSNPHSPHSQSHPQSPCWSIEDLRDTLPRV
# B2: Tollo (protein)
# chain: MLATTHMLYVLIATCVIPIFGAALSKTVLYQAPDECRWSGGGEHDITLVCHLRTINSELENTNFSVIQPQNTVRLRLECNDALFFQSSLSPDSFRSLVELRDLTIEYCKLGNLTDGSFRGLQELRNLTIRTHNGDWSTMSLEMASNSFVEFRQLERLDLSLNNIWLIPDGMVCPLKSLQHLNASYNKIQDISNFYFSASLSSRKARVCGSTLQSLDLSANKMVSLPTAMLSALGRLTHLNMAKNSMSFLADRAFEGLLSLRVVDLSANRLTSLPPELFAETKQLQEIYLRNNSINVLAPGIFGELAELLVLDLASNELNSQWINAATFVGLKRLMMLDLSANKISRLEAHIFRPLASLQILKLEDNYIDQLPGGIFADLTNLHTLILSRNRISVIEQRTLQGLKNLLVLSLDFNRISRMDQRSLVNCSQLQDLHLNDNKLQAVPEALAHVQLLKTLDVGENMISQIENTSITQLESLYGLRMTENSLTHIRRGVFDRMSSLQILNLSQNKLKSIEAGSLQRNSQLQAIRLDGNQLKSIAGLFTELPNLVWLNISGNRLEKFDYSHIPIGLQWLDVRANRITQLGNYFEIESELSLSTFDASYNLLTEITASSIPNSVEVLYLNDNQISKIQPYTFFKKPNLTRVDLVRNRLTTLEPNALRLSPIAEDREIPEFYIGHNAYECDCNLDWLQKVNRESRTQPQLMDLDQIHCRLAYARGSSHVSLIEAKSDDFLCKYASHCFALCHCCDFQACDCKMECPDRCSCYHDQSWTSNVVDCSRASYEQTLPSHIPMDSTQLYLDGNNFRELQSHAFIGRKRLKVLHLNHSRIEVLHNRTFYGLLELEVLQLQSNQLKALNGNEFQGLDNLQELYLQHNAIATIDTLTFTHLYHLKILRLDHNAITSFAVWNFLPSYLNELRLASNPWTCSCEFIDKLRDYINRHEYVVDKLKMKCDVISGNSTQQMVIYPGSGEPASLPVVQCSQTLPLGLDNNFNYAEQAGGENASNATSTKMILNQPPKLDYIPILVAILTAFIFVMICISLVFIFRQEMRVWCHSRFGVRLFYNAQKDVDKNEREKLFDAFVSYSSKDELFVNEELAPMLEMGEHRYKLCLHQRDFPVGGYLPETIVQAIDSSRRTIMVVSENFIKSEWCRFEFKSAHQSVLRDRRRRLIVIVLGEVPQKELDPDLRLYLKTNTYLQWGDKLFWQKLRFALPDVSSSQRSNVAGQSCHVPINHASYHHHHHVHQQAMPLPHSVHHHQQQFMLPPPPQQPGSFRRQPSLHQQQQQQQQIRGNNNTTQQQQQQQAALLMGGGSVGGPAPQMIPLAGGIQQQSLPLPPNQQPTPASRNLHM
# B3: crn (protein)
# chain: MERPQKMPKVAKVKNKAPAEVQITAEQLLREAKERDLEILPPPPKQKISDPAELADYQQRKRKTFEDNLRKNRMVVSHWIKYAQWEEQQQEIQRARSIWERALDNEHRNVTLWLKYAEMEMKNKQVNHARNLWDRAVTIMPRVNQFWYKYTYMEEMLENVAGARQVFERWMEWQPEEQAWQTYVNFELRYKEIDRAREIYERFVYVHPDVKNWIKFARFEESHGFIHGSRRVFERAVEFFGDDYIEERLFIAFARFEEGQKEHDRARIIYKYALDHLPKDRTQELFKAYTKHEKKYGDRAGIEDVIVSKRKYQYEQEVAANPTNYDAWFDYLRLIEAEGDRDQIRETYERAISNVPPANEKNFWRRYIYLWINYALYEELEAEDAERTRQIYKTCLELIPHKQFTFSKLWLLYAQFEIRCKELQRARKALGLAIGMCPRDKLFRGYIDLEIQLREFERCRMLYEKFLEFGPENCVTWMKFAELENLLGDTDRARAIFELAVQQPRLDMPELLWKAYIDFEVALGETELARQLYERLLERTQHVKVWMSFAKFEMGLSHGDSGPDAELNVQLARRIYERANEMLRQLGDKESRVLLLEAWRDFERDASDSQEMQKVMDKMPRRIKKRQKIVSDNGVEEGWEEVFDYIFPEDEMARPNLKLLAAAKMWKTQKDNTVDDPPATAIASEPEPAADAAPADTTDSGD
# B4: tap (protein)
# chain: MAACYNAYSAGSQSFEFDEDDDDASFDSGYEKSFETEAQLSSRRRLDFGTPPTPAIPQPYSGGTWDAVPLSSPPAGFVGLLDTSSNHSTRSGRTLVEHLNSRATNGVFDPPLTSTPVKSPEDPNAPRPKRKYAVGKNRVTRSRSPTQVVKIKRFRRMKANDRERNRMHNLNDALEKLRVTLPSLPEETKLTKIEILRFAHNYIFALEQVLESGGSINLDLEKLQNFTLSGERITKELFDALFVNPQPYPLFGRMFPYGQGMAPLAQHQTAPASHAEQPPAMGGFQHGMDYPQQPPGFDFTGSMRFYHQQQQQPHQPHHLQPNPQQESSPQQFSQEKYDLFRGSFDAAANLHSTNLDSGIHQQSSFYSQTPPWKDYPEDQAHVHPVPHQHSYKNFAPQV
# B5: RasGAP1 (protein)
# chain: MLLKKKRYMFDERDDNNINSPVAVEPSSNNNKMADTREVRIEEQLKVKIGEAKNLSSRNAANTSCSTQGTRDVYCTIALDQEEICRTPTIERTLTPFFGEEHQFKIPRRFRYLTIYLWDRDMKQDKPIGKIAIKREELHMYNHKDHWFSLRPVDQDSEVQGMVNVEVAFTEAQQTQSLSEGIDLGQHTLRHHQNLPHHSHQQRAHLNDYKENSELSNIQRASAAAASSSSAAMTLKTRAAGLFGHVHHPPSQTQHFPIINTTSTSSDQLSNWKSHGRFVGVTIKVPACVDLAKKQGTCDPFVVCTAHYSNKHQVTRRTKQRKKTVDPEFDEAMYFDLHIDADAGSTNTTGSNKSAGSLESSANKGYSIYPVGGADLVEIVVSVWHDAHGAMSDKVFLGEVRLPMLNKQEQQAVNPSAWYYLQPRSMTHSSRSLNATPRSCATPPGTRLSVDSTIGSLRLNLNYTADHVFPLATYDDLMNLLLESVDQRPITVSAVSILGELVSGKTEVAQPLVRLFTHTERIAPIIKALADHEISHLTDPTTIFRGNTLVSKMMDEAMRLSGLHYLHQTLRPVLSQIVAEKKPCEIDPSKIKDRSAVDTNLHNLQDYVERVFEAITKSADRCPKVLCQIFHDLRECAGEHFPSNREVRYSVVSGFIFLRFFAPAILGPKLFDLTTERLDAQTSRTLTLISKTIQSLGNLVSSRSSQQTCKEEFTVELYKKFCTEQHVDAVKHFLEVISTPSHASSSVHPAAAAATPLEPVLLKEGLMTKYPTSRKRFGRQFKQRHFRLTTHSLSYAKSKGKQPICDIPLQEIASVEQLKDKSFKMQNCFKIVHNDRSLIVQTTNCVEEREWFDLLHKICLMNSIRMQYFHPSAFVSGFYSCCGRSDENSPGCKKVLDKTMDYFQMDLVTALDPALDLQRIHTLIMSNMSVLESLLDPLTYHQSLSQTQHQQHNPLVPLATDLQKHSPQAFAEFKRTIEKLREKAYAIDRDHRDYKQGITRQLKYGSRQAPIGDDNYWHMMRAAGQLNQQHHQQQQHQQQQQQQQQQQLQQFQPQPVLPQMQNVRAYPYQPATSNMNAYCLHNMQYQQQRLPFHQQQQQHHQQLQQQQSQFQPLRSHQLQRHNNNLNNNNCGNGSSSSPSSTTSSVVAAPPSTTSSSQPAPPIY
# B6: Vha14-1 (protein)
# chain: MALHSAIKGKLISVIGDEDTCVGFLLGGVGEINKNRHPNFMVVDKNTAVSELEDCFKRFLKRDDIDIILINQNCAELIRHVIDAHTSPVPAVLEIPSKDHPYDASKDSILRRARGMFNPEDLVR
# B7: Shrm (protein)
# chain: MKMRNHKENGNGSEMGESTKSLAKMEPENNNKISVVSVSKLLLKDSNGANSRSSNSNASFSSASVAGSVQDDLPHHNSSSSQLGQQHGSSLDQCGLTQAGLEEYNNRSSSYYDQTAFHHQKQPSYAQSEGYHSYVSSSDSTSATPFLDKLRQESDLLSRQSHHWSENDLSSVCSNSVAPSPIPLLARQSHSHSHSHAHSHSNSHGHSHGHAHSASSSSSSNNNSNGSATNNNNNNSSESTSSTETLKWLGSMSDISEASHATGYSAISESVSSSQRIVHSSRVPTPKRHHSESVLYLHNNEEQGDSSPTASNSSQMMISEEANGEESPPSVQPLRIQHRHSPSYPPVHTSMVLHHFQQQQQQQQDYQHPSRHHTNQSTLSTQSSLLELASPTEKPRSLMGQSHSMGDLQQKNPHQNPMLGRSAGQQHKSSISVTISSSEAVVTIAPQPPAGKPSKLQLSLGKSEALSCSTPNMGEQSPTNSIDSYRSNHRLFPVSTYTEPVHSNTSQYVQHPKPQFSSGLHKSAKLPVITPAGATVQPTWHSVAERINDFERSQLGEPPKFAYLEPTKTHRLSNPALKALQKNAVQSYVERQQQQQKEEQQLLRPHSQSYQACHVERKSLPNNLSPIMVGLPTGSNSASTRDCSSPTPPPPPRRSGSLLPNLLRRSSSASDYAEFRELHQAQGQVKGPSIRNISNAEKISFNDCGMPPPPPPPRGRLAVPTRRTSSATEYAPMRDKLLLQQAAALAHQQHHPQQHRHAQPPHVPPERPPKHPNLRVPSPELPPPPQSELDISYTFDEPLPPPPPPEVLQPRPPPSPNRRNCFAGASTRRTTYEAPPPTAIVAAKVPPLVPKKPTSLQHKHLANGGGGSRKRPHHATPQPILENVASPVAPPPPLLPRARSTAHDNVIASNLESNQQKRSNSKASYLPRQSLEKLNNTDPDHGIYKLTLTSNEDLVAHTKPSYGVTGKLPNNLPDVLPLGVKLHQQPKLQPGSPNGDANVTLRYGSNNNLTGNSPTVAPPPYYGGGQRYSTPVLGQGYGKSSKPVTPQQYTRSQSYDVKHTSAVTMPTMSQSHVDLKQAAHDLETTLEEVLPTATPTPTPTPTPTPPRLSPASSHSDCSLSTSSLECTINPIATPIPKPEAHIFRAEVISTTLNTNPLTTPPKPAMNRQESLRENIEKITQLQSVLMSAHLCDASLLGGYTTPLITSPTASFANEPLMTPPLPPSPPPPLEPEEEEEQEENDVHDKQPEIEELQLMQRSELVLMVNPKPSTTDMACQTDELEDRDTDLEAAREEHQTRTTLQPRQRQPIELDYEQMSRELVKLLPPGDKIADILTPKICKPTSQYVSNLYNPDVPLRLAKRDVGTSTLMRMKSITSSAEIRVVSVELQLAEPSEEPTNLIKQKMDELIKHLNQKIVSLKREQQTISEECSANDRLGQDLFAKLAEKVRPSEASKFRTHVDAVGNITSLLLSLSERLAQTESSLETRQQERGALESKRDLLYEQMEEAQRLKSDIERRGVSIAGLLAKNLSADMCADYDYFINMKAKLIADARDLAVRIKGSEEQLSSLSDALVQSDC
# B8: Bre1 (protein)
# chain: MSKRSADDATGSSCLVAAAAAGQPPIKKVHFEPHLIGPVSTLEEMDIKVLEFQNKKLAQRIEQRMRTEAELRHRIEQLEKRQTQDDAVLNVVNRYWNQLNEDIRVLLQRFDAETADELENRNENEVTTSFLAQLSTWDKEELDEKLANRVQVSKRAVAKIVQVIDRLMQRNEKITHVLKGDSLASAGSGSGAGAGGEEEQQQASGDAETTTSSAGVHALEETLKQTHIEIMSENHKLQNLNTSLHEKFHTMSLKMKEYQDAHTAKETENAELKNQIDELQYDLEKIHCRNDKLENHLAEAIEKLKAYHQIYGDPNKSTNSAKTPTTTGSGGATTSVNSQLLEELQKELEEYRELANNRLQELDKLHATHRETLKEVEKLKMDIRQLPESVIVETTEYKCLQSQFSVLYNESMQIKTMLDETRNQLQTSKNQHLRQIEVMESEELIAQKKVRSEMIQMEDVLALIRKEYETLRIEFEQNMAANEQTAPINREMRHLITSLQNHNGQLKGEVQRYKRKYKDTSTDNLKLRQELADALATLEGNKLQAATGAAGEEIKQENSTGVKEENSNNVSASGQTNQTNSGNDTNVAIKEENHISAEDEADDEASGKDVKDGIKQEKLSSGDAAAAEKKDSPGPGNSTSSATNSVPVKNEKDSKDGVKGKDVKAVESETVRDLKAQLKKALNDQKEMKLLLDMYKGVSKDQRDKVQLMATEKKLRSEIEELRQQLKKLQESKREERKKLADEEALRKIKQLEEQKYELQKQMANHKPTDNSWGSGAPGTANYTRPFVGSHEEEALLNEMEVTGQAFEDMQEQNSRLIQQLREKDDANFKLMSERIKANQLHKLLREEKTVLEDQMATATTQIEAMHIVLRKLEEKERSLQATVASIEKELMLRQQAMEMHKRKAIESAQSAADLKLHLEKYHAQMKEAQQVVAEKTSSLEAEAYKTKRLQEELAQFKRKAERMKKMEMSGTTIDEVMIEEIREYKETLTCPSCKVKRKDAVLSKCFHVFCYDCLRTRYETRQRKCPKCNCAFGANDYHRLYLQ
# Columns and labels:
# Experiment in all cases: MAPPIT interaction score (arbitrary units); higher = stronger binary interaction signal, active = hit call of the paper
# CG9106 = settings: MAPPIT configuration: N-N; pair source set: screen_2
# CG9133 = settings: MAPPIT configuration: N-N; pair source set: screen_1
# GstT2 = settings: MAPPIT configuration: N-N; pair source set: screen_1
# CG8128 = settings: MAPPIT configuration: N-N; pair source set: Finley_Y2H
# CG8320 = settings: MAPPIT configuration: N-C; pair source set: screen_4
# CG8043 = settings: MAPPIT configuration: N-N; pair source set: DPIM
# CG8292 = settings: MAPPIT configuration: N-N; pair source set: Curagen_low_conf
# CG7747 = settings: MAPPIT configuration: N-N; pair source set: Finley_Y2H
# CG9040 = settings: MAPPIT configuration: N-N; pair source set: Finley_Y2H
# 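Also: HEK293T cells with Epo stimulation, STAT-responsive firefly luciferase reporter, fold induction versus unstimulated cells divided by the larger fold induction of two negative controls lacking either bait or prey.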
binder,measurement,setting,value
B1,MAPPIT interaction score,CG9106,3.9 (active)
B2,MAPPIT interaction score,CG9133,1.51
same,MAPPIT interaction score,GstT2,2.34
B3,MAPPIT interaction score,CG8128,2.14
B4,MAPPIT interaction score,CG8320,-0.175
B5,MAPPIT interaction score,CG8043,0.645
B6,MAPPIT interaction score,CG8292,-0.0476
B7,MAPPIT interaction score,CG7747,-0.185
B8,MAPPIT interaction score,CG9040,-0.0702
